Only some compounds are listed: those with a hit (about 11% of all), similar ones and a draw of the others.
PNC assembly inh = blocks assembly of the perinucleolar compartment | PC3M PTB-GFP, PNC prevalence imaging, 16 h; hits give low values | activity change (PNC), negative = inhibition, % at 10 µM | 140,000 compounds, 3.1% hits;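 active means readout at or below -70, meaning at least 70% loss of cells showing the perinucleolar compartment, a nuclear body marking cancer cells; inconclusive means readout between -30 and a set limit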;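 further: plate controls were DMSO wells for no effect and camptothecin positive control wells for full effect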
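PC3M cells stably expressing PTB-GFP, 750–1000 cells/well, treated 16 h at 37 °C with compound (23 nl of library stock), in duplicate. After paraformaldehyde fixation and Hoechst stain, imaged at 20x; PNC prevalence scored by image analysis.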
ALOX12 inhib = blocks human 12-lipoxygenase activity | P18054 | 150,000 compounds, 0.12% hits | purified 12-hLO, xylenol orange hydroperoxide absorbance | Potency, µM (titrated, usually from 57.1 µM), without a hit: top-dose activity change, negative = inhibition, hits mostly inhibitors | AID 1452; active means well fitted curve in the direction sought with a large enough effect; inconclusive means small, poorly fitted or top-dose-only effect, or another doubt; inactive means no such curve, though single readings can be large; an effect the other way counts as inactive or inconclusive; further: potency means the concentration at half of the fitted maximal effect; nearly all actives have a fitted effect of over 55% in size
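150 nM 12hLO, 25 mM Hepes pH 7.0 + 0.01% Triton X-100; cpd preinc 15 min RT; 40 uM arachidonic acid, 30 min RT; Fe-XO 30 min; A573/A405 ratio as read-out.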
IMPase Li inh = cell-permeable IMPase inhibitors with lithium potentiation | Potency, µM (titrated, usually from 59.4 µM), without a hit: at the highest dose activity, negative = IMPase inhibition, actives largely listed as inhibitors | AID 1457 | CHO-M1 cells, IP1 TR-FRET (IP-One), carbachol + lithium | 210,000 compounds, 0.35% hits; active means well fitted curve in the direction sought with a large enough effect; inconclusive means small, poorly fitted or top-dose-only effect, or another doubt; inactive means no such curve, though single readings can be large; an effect the other way counts as inactive or inconclusive;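 further: IP1 builds up when IMPase is blocked and the TR-FRET signal falls; potency means the concentration at half of the fitted maximal effect; plate controls were basal vehicle for no effect and high inhibitor control for full effect; nearly all actives have a fitted effect of over 50% in size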
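IP1 accumulation measured by competitive TR-FRET in lysed CHO-M1 cells after 30 min compound exposure at 37C, with a small lithium addition to potentiate weak responses. Hill-equation AC50 from ratio and donor-channel data.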
HPGD inh = blocks human HPGD enzyme activity | P15428 | purified HPGD, NADH fluorescence kinetic, PGE2 substrate | 150,000 compounds, 4.3% hits | Potency, µM, inactives show at the top dose activity change, negative = inhibition, most hits filed as inhibitors; further: potency means the concentration at half of the fitted maximal effect
Target sequence (P15428 whole entry, looked up): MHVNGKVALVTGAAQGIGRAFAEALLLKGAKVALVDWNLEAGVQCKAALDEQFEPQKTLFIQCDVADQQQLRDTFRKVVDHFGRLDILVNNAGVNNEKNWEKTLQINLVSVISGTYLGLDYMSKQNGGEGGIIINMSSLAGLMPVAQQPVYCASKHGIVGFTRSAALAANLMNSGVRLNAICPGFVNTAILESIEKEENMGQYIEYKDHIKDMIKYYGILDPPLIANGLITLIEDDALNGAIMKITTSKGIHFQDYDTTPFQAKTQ
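NADH formation kinetics: reaction with 30 uM PGE2 and 1 mM NAD+ (final), 20 nM enzyme, Tris-HCl pH 8 with Tween 20, after 15 min compound preincubation at room temperature. Fluorescence change, last versus first of five reads.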
ALDH1A1 inh = ALDH1A1 (human) enzyme inhibition; P00352; Purified ALDH1A1, NADH fluorescence, propionaldehyde substrate; Potency, µM (titrated, usually from 75.3 µM), for the others: at the highest dose activity, negative = inhibition, hits mostly inhibitors; 220,000 compounds, 7.3% hits; AID 1030;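 further: potency means the concentration at half of the fitted maximal effect; plate controls were no enzyme wells and a reference inhibitor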
IMPase inh = IMPase inhibition in cells; CHO-M1 cells, IP1 accumulation, HTRF TR-FRET ratio; inhibition (IP1 accumulation), % at 46.1 µM; 120,000 tested, under 10 active; AID 901; active means well fitted curve in the direction sought with a large enough effect in the signal ratio, not every such curve was filed as active; inconclusive means small, poorly fitted or top-dose-only effect, or a change in a side signal; inactive means no such curve, though single readings can be large or run the other way; the % refers to the signal ratio;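 further: cells stimulated with carbachol in lithium chloride buffer; plate controls were DMSO basal wells for no effect and reference inhibitor wells for full effect; higher means more IMPase inhibition seen as more IP1 and lower FRET ratio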
Target sequence (P97697 whole entry, looked up): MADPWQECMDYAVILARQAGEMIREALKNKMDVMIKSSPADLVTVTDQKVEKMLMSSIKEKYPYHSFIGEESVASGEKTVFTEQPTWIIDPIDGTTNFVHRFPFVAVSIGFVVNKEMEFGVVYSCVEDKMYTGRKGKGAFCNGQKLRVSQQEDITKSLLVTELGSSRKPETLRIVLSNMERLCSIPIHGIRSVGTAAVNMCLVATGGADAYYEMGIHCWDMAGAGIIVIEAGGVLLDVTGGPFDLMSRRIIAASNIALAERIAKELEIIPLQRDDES
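CHO-M1, 2000 cells/well, cultured 16–30 h; cpd up to 46 uM; carbachol (50 uM solution, stimulation buffer w/ 50 mM LiCl, pH 7.4), 30 min 37C; IP-One TR-FRET, 10 min RT; Ex 320/Em 665, 620; Hill-fit AC50.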
* hit, by the source's call; ? = inconclusive; / = no result shown; [ ] = dose if it differs, or a comment. Unless noted, the call rests on the fitted dose curve; in most records, active means well fitted inhibition curve with a large enough effect (not every such curve was filed as active); inconclusive means small, poorly fitted or top-dose-only effect, or another doubt; inactive means no such curve, though single readings can be large or run the other way. Unless noted, on the % scale 0 is the no-effect control and ±100 the full control effect.

SMILES	PNC assembly inh	ALOX12 inhib	IMPase Li inh	HPGD inh	ALDH1A1 inh	IMPase inh
CCOc1cc(CNc2ccc(N3CCCC3)cc2)cc(Cl)c1OC	-113.4*	-8.6%	17.8%	-13.0%	31.6µM*	/
CN(C)S(=O)(=O)c1ccc(Nc2ccc(-c3ccc4c(c3)OCCO4)nn2)cc1	6.3	-3.2%	?	-15.2%	?	1.6
COc1ccc(OC)c(C2C=C(c3ccc(C)c(C)c3)Nc3nnnn32)c1 (stereo unspecified)	-24.6	-9.7%	8.4%[38.3 µM]	-19.0%	20µM*	-4.7
O=P(O)(O)O[C@@H]1O[C@H](CO)[C@@H](O)[C@H](O)[C@@H]1O	/	-3.9%[11.4 µM]	-6.2%	-1.4%	5.1%[13.5 µM]	/
CCC(=O)N(Cc1ccco1)c1nc(-c2ccc(OC)cc2)cs1	17.0	-6.9%	15.8%	-1.6%	2.0%	16.6
CCCCN1CCC(n2c(=O)[nH]c3ccccc32)CC1	/	-6.7%	19.0%	5.1%	21.3%	14.7
COCCNC(=O)c1ccc2c(c1)NC(=O)CS2	-28.7	-3.7%	-0.9%[38.3 µM]	35.5µM*	7.8%	0.0
S=c1[nH]nc(-c2ccco2)n1/N=C/C=C/c1ccccc1	-0.4	-6.0%	9.6%[38.3 µM]	14.1µM*	?	2.6
Cc1cc(C)c(S(=O)(=O)Nc2ccc3oc(C)c(C(=O)OC(C)C)c3c2)cc1C	/	/	/	/	/	-8.6
S=C(NCC1CCCO1)Nc1ccc(Cl)cc1Cl (stereo unspecified)	?	2.9%	-0.4%	28.2µM*	-5.3%	/
CCCCCCCCCCOCCC(=O)O	/	1.2%	-6.3%	-3.3%	10.9%	/
O=C(NCc1ccccc1C(F)(F)F)C12CN(Cc3ccccc3)CC1C(c1ccc([N+](=O)[O-])cc1)=NO2 (stereo unspecified)	-119.2*	0.0%	-1.1%	-17.4%	25.1µM*	1.7
COc1cc(NC(=O)c2cc(C3CC3)on2)c(OC)cc1Cl	2.4	-4.6%	-4.9%[38.3 µM]	?	?	13.7
Cc1ccc(N(CC(=O)N=Nc2c(O)[nH]c3ccccc23)S(C)(=O)=O)c(C)c1	/	/	3.5%	/	0.2%	/
Cc1ccc(C(=O)CNc2cccc([N+](=O)[O-])c2)cc1	/	/	-8.3%	/	12.6µM*	/
Nc1ccc(S(=O)(=O)Nc2ccccn2)cc1	17.0	2.5%	-7.0%	-12.4%	1.3%	0.4[20.6 µM]
CCOc1cc(/C=C2\CCCC(C(=O)C(F)(F)F)=C2O)ccc1O	?	-16.6%	4.8%	-12.6%	0.159µM*	/
NCCC[C@@H](CC(=O)N[C@@H]1CCCC[C@H]1C(=O)N[C@H](CC(=O)N[C@@H](CCC(=O)O)CC(=O)O)Cc1ccccc1)NC(=O)C[C@H](Cc1c[nH]c2ccccc12)NC(=O)[C@@H]1CCCC[C@H]1N	/	1.4%	2.0%	-4.8%	-6.6%	/
COC(=O)N1CCC2(CCN(C(=O)Nc3cccc(C#N)c3)CC2)CC1	/	-1.7%	0.4%	-5.5%	-0.3%	/
O=C(O)CC/C=C\C[C@@H]1CO[C@H](c2ccccc2Cl)O[C@@H]1c1ccccc1O	/	-4.0%	9.9%	-2.9%	0.3%	3.2
Cc1ccc(CN(CC(=O)NC2CCCC2)C(=O)CSc2nnc(COc3ccccc3)o2)cc1	-25.8	-9.0%	8.1%	28.2µM*	?	2.6
CCN1C(=O)CSc2ccc(C(=O)NCc3ccccc3OC)cc21	0.3	-2.1%	14.2%[38.3 µM]	-14.9%	10µM*	9.8
Cc1cccc(Nc2ncc(NC(=O)c3cccc(F)c3)c(Nc3cccc(C)c3)n2)c1	/	/	/	/	/	-3.3
COC(=O)[C@H](Cc1ccccc1)NC(=O)O[C@@H]1C(=O)c2ccc(OC)cc2O[C@H]1c1cccc(C(F)(F)F)c1	/	/	1.7%	-14.8%	-1.1%	/
O=C(NNC(=O)c1ccccc1C(=O)O)c1ccc(O)cc1	/	/	-2.1%	/	-2.0%	/
O=S(=O)(c1ccccc1F)N1CCN(Cc2nc3ccccc3[nH]2)CC1	41.0	-15.8%	33.5%[38.3 µM]	-6.6%	11.2µM*	-1.9
Clc1ccc(OCc2nc(-c3ccncc3)no2)c(Br)c1	18.8	-5.9%	12.2%	17.8µM*	-4.7%	?
